Data from the supplement of paper PMC10849652.
Targets with a hit are over-represented here; the source holds about 8,800 in all. About 0.5% of all pairs of compound and target were hits.

compound: C1=CC2=C(C=CC(=C2)/C=C\3/C(=O)NC(=NCC4=CC=CS4)S3)N=C1; assay: log2 fold change, soluble protein after heating vs DMSO (PISA); higher = thermal stabilisation; K562 lysate, 10 uM; active = over 0.2 and 3.5 SD of the protein, either way, in both replicates (recomputed)
How it was run: (§1)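 Pellets of K562 cells were dounce-homogenised in PBS pH 7.4 with 1 mM MgCl2, and the crude extract was held at 1 mg/mL protein for a 30 min treatment with 10 μM compound. Aliquots were heated for 3 min over 48°C-58°C and pooled before NP-40 was added to 0.5% at 4°C. The supernatant from 21,000xg for 90 min was quantified by TMTpro 16plex LC-MS/MS with channel sums equalised. Values are reported from duplicates as log-two fold change in thermal stability relative to solvent controls.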

UniProt Q9NP77, sequence (Q9NP77 whole entry, looked up): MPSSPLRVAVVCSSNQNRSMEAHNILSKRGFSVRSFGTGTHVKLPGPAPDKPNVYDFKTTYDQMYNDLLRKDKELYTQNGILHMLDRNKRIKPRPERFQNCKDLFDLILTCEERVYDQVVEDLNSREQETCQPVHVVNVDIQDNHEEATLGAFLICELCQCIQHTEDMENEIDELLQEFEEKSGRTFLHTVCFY
UniProt P53985, sequence (P53985 whole entry, looked up): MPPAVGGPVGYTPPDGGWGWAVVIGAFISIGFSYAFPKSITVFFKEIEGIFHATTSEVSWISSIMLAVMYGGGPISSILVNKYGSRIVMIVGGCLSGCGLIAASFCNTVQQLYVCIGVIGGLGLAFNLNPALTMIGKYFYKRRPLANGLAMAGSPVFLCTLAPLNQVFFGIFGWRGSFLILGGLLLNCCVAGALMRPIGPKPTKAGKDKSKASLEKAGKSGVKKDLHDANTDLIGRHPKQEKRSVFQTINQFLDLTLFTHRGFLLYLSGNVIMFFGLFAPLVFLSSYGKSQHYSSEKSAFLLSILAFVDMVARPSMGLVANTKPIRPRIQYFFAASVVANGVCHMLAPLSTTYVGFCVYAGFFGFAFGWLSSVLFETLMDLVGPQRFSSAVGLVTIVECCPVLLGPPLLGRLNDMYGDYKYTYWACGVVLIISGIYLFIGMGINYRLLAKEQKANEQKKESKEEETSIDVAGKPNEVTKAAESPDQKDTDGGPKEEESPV
UniProt Q9H7B4, sequence (Q9H7B4 whole entry, looked up): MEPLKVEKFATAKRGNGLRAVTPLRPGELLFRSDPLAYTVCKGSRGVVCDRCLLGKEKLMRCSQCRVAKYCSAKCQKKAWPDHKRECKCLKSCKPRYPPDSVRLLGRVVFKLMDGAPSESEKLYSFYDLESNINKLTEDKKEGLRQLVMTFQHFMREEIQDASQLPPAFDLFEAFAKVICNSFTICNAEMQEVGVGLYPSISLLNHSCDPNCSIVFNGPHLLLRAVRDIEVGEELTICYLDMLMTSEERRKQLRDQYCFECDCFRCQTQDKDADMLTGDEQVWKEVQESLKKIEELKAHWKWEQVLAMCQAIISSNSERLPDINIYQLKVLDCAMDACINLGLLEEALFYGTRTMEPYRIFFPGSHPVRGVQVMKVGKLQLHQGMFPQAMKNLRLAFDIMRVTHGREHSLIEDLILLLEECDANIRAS
UniProt P62306, sequence (P62306 whole entry, looked up): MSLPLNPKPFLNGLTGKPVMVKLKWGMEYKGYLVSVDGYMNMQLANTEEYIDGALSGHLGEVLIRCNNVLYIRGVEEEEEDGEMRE
UniProt Q92540, sequence (Q92540 whole entry, looked up): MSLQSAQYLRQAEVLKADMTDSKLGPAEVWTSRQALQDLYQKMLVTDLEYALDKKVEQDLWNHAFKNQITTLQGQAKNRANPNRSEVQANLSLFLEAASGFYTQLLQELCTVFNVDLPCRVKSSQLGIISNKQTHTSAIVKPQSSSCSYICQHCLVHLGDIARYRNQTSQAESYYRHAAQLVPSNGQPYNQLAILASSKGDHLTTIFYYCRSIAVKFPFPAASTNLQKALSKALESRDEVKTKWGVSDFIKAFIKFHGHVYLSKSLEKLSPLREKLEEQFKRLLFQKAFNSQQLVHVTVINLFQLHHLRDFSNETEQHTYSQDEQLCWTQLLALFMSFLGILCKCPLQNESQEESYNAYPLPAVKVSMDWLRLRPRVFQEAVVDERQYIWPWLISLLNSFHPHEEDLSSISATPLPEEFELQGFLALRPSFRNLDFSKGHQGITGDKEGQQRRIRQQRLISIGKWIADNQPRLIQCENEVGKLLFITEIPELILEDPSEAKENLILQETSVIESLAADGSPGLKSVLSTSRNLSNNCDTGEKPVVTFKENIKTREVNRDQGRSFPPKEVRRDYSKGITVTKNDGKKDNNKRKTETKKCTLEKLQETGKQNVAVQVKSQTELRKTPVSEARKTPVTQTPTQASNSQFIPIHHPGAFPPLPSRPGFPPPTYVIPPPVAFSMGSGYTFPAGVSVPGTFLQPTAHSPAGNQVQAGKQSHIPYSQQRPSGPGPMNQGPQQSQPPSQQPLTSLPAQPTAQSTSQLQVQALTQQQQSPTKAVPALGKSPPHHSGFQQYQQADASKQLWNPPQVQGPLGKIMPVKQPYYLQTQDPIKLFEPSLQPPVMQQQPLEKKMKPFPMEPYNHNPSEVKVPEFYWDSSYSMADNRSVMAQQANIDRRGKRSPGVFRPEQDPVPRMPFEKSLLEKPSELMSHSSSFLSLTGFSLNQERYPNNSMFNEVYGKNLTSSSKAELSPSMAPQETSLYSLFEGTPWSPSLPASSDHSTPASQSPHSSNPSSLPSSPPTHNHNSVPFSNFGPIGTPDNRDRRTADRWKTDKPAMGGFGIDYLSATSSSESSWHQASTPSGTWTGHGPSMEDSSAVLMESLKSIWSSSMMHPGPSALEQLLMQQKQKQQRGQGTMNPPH
UniProt O00506, sequence (O00506 whole entry, looked up): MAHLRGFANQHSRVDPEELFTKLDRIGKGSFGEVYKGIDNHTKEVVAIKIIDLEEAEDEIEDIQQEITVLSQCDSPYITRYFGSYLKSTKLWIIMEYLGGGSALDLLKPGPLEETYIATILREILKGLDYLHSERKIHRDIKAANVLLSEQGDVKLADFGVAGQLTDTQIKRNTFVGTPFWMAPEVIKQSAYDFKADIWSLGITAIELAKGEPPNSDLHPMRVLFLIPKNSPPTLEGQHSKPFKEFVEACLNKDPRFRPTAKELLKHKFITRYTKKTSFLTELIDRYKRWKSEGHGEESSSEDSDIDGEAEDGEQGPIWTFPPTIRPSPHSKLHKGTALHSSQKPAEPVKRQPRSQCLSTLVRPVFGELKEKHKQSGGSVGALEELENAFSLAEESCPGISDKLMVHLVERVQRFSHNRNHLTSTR
UniProt P62316, sequence (P62316 whole entry, looked up): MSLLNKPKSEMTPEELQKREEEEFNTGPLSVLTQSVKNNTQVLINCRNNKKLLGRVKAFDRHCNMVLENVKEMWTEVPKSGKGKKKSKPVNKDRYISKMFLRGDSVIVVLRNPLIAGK
UniProt Q99963, sequence (Q99963 whole entry, looked up): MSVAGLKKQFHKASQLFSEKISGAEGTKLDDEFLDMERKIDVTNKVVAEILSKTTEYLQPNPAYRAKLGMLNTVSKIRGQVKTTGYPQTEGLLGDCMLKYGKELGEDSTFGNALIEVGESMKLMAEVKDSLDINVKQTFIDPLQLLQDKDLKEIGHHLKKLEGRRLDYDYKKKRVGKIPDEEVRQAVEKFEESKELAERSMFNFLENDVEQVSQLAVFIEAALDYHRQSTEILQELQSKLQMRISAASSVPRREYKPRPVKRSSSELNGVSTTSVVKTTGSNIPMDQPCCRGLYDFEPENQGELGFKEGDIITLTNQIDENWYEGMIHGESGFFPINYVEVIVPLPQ
UniProt Q9HBM1, sequence (Q9HBM1 whole entry, looked up): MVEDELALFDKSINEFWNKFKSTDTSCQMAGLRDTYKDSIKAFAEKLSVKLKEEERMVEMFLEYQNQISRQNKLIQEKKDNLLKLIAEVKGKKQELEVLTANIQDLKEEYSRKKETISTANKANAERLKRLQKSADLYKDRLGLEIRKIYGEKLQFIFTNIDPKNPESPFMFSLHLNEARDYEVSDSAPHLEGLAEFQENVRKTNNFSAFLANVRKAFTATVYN
UniProt P31947, sequence (P31947 whole entry, looked up): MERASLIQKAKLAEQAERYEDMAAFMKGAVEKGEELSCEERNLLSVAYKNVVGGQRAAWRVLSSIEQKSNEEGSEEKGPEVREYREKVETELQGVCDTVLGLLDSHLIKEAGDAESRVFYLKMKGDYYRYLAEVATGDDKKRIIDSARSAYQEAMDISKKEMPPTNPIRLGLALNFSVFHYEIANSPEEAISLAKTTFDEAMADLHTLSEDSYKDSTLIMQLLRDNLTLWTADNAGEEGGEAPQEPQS
UniProt Q8TCT8, sequence (Q8TCT8 whole entry, looked up): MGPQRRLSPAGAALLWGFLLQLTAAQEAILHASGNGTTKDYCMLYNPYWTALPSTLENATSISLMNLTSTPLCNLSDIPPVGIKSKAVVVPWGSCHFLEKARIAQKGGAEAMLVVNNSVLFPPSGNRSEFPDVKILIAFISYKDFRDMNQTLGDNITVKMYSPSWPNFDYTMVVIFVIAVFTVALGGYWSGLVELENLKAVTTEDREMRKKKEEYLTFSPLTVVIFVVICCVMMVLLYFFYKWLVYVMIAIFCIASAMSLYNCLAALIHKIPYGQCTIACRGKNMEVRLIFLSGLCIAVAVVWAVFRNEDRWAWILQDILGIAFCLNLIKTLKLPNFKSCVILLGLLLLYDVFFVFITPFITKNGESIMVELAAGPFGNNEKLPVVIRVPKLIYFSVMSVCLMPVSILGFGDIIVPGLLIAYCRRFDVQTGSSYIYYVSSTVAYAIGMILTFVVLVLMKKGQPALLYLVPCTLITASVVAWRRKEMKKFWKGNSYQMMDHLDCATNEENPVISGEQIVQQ
UniProt Q9BWW4, sequence (Q9BWW4 whole entry, looked up): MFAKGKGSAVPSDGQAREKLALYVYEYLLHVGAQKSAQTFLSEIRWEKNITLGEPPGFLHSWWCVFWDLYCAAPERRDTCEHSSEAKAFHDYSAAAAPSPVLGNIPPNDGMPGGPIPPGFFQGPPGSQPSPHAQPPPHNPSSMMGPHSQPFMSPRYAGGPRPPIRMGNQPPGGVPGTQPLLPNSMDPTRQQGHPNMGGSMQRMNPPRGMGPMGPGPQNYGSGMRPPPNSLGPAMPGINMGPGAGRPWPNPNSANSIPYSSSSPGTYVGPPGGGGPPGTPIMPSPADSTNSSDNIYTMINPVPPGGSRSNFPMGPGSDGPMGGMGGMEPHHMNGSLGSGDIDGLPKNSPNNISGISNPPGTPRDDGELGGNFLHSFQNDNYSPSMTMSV
UniProt O00161, sequence (O00161 whole entry, looked up): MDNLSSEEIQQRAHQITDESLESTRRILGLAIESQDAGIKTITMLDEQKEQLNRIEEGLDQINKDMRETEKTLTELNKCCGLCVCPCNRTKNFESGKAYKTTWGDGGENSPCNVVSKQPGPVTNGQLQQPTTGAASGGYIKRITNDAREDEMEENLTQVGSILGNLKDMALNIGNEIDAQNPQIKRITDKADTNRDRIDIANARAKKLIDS

log2 fold change, inactive:
SSU72 (UniProt Q9NP77) -0.064
SNRPD2 (UniProt P62316) -0.004
SH3GL3 isoform 3 (UniProt Q99963) -0.054
SMYD3 (UniProt Q9H7B4) -0.036
SNCA (UniProt P37840) 0.025
STK25 (UniProt O00506) 0.021
SLC16A1 (UniProt P53985) 0.029
SNRPF (UniProt P62306) -0.017
SMG7 (UniProt Q92540) -0.058

compound: C1=CC2=NC=CN=C2C=C1/C=C/3\C(=O)NC(=O)S3; assay: as above
How it was run: as §1

log2 fold change, inactive:
STK11IP (UniProt Q8N1F8) 0.007
SPR (UniProt P35270) 0.049
SFN (UniProt P31947) -0.002
SPPL2A (UniProt Q8TCT8) -0.011
SPC25 (UniProt Q9HBM1) -0.034
SNW1 (UniProt Q13573) -0.033
SMC2 (UniProt O95347) 0.012
TARBP1 (UniProt Q13395) -0.059
SMC1B isoform 3 (UniProt Q8NDV3) -0.067
SRM (UniProt P19623) 0.014
SRRT (UniProt Q9BXP5) 0.004
SRPK1 (UniProt Q96SB4) 0.003
SNRNP40 (UniProt Q96DI7) -0.031
SHC1 isoform 6 (UniProt P29353) 0.04
SSBP3 (UniProt Q9BWW4) 0.129
SMIM8 (UniProt Q96KF7) -0.004
SNAP23 (UniProt O00161) 0.02
SPHK1 isoform 2 (UniProt Q9NYA1) 0.034
STK26 (UniProt Q9P289) 0.002
STK39 (UniProt Q9UEW8) -0.03
SMN1 (UniProt Q16637) -0.055
SMG5 (UniProt Q9UPR3) -0.012
SP1 (UniProt P08047) -0.047
SSU72 (UniProt Q9NP77) -0.003
SNRPD2 (UniProt P62316) -0.018
SH3GL3 isoform 3 (UniProt Q99963) -0.053
SMYD3 (UniProt Q9H7B4) 0.064
SNCA (UniProt P37840) -0.147
STK25 (UniProt O00506) 0.012
SLC16A1 (UniProt P53985) -0.018
SNRPF (UniProt P62306) -0.065
SMG7 (UniProt Q92540) -0.066
